The record followed here is PubChem BioAssay.

The test system of experiment [1] is Plasmodium falciparum Sir2 (PF13_0152, Sir2A). As to the kind of experiment: pfSir2 binders on small-molecule microarrays, primary screen, biochemical, small-molecule microarray, 635 nm fluorescence (AID 1098).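 Note: score merges spot fluorescence intensity with its signal-to-noise ratio.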 Conditions: small-molecule microarray binding, fluorescence 635 nm; higher = more signal.
The nature of experiment [2]: small-molecule microarray binders of probe aDKK1, primary screen, biochemical, biotinylated probe, 635/667 nm fluorescence (AID 1099).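 Note: score merges 667nm spot fluorescence with signal to noise across triplicate slides; reference of the scale not given here.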 The note with it: higher = more signal.
The nature of experiment [3]: small-molecule microarray binders of probe aCHRDL2, primary screen, biochemical, biotinylated probe, 635/667 nm fluorescence (AID 1100). The note with it: higher = more signal.
Experiment [4] can be described thus: splicing luciferase reporter signal modulators, primary screen, spliceosome inhibition project, cell-based, HEK293, splice +/- reporter (AID 1101).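 Note: HEK293 cells carrying a splicing-competent luciferase reporter gene; test concentration not given here.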 Conditions: luminescence, 24 h, higher = more signal, called active from +8 up or from −8 down. On the technique in general: Reporter assays use an easily measured gene product as a stand-in for the process of interest.

Experiment [5] addresses Fibroblast growth factor 10 (Homo sapiens) (UniProt O15520). As to the kind of experiment: FGF10 binders on small-molecule microarrays, primary screen, biochemical, small-molecule microarray, 635 nm fluorescence (AID 1102). The note with it: FGF10 binding, fluorescence 635 nm, higher = more signal.
For experiment [6], the system named is glycogen synthase kinase-3 (GSK3A per assay name; protocol says GSK3B). Briefly: GSK3 binders on small-molecule microarrays, primary screen, biochemical, small-molecule microarray, 635 nm fluorescence, GSK3A (AID 1103). Note: the record names both GSK3A and GSK3B. The note with it: small-molecule microarray binding, fluorescence 635 nm; higher = more signal.
The target in experiment [7] is Epidermal growth factor receptor (Homo sapiens) (UniProt P00533). As to the kind of experiment: EGFR binders on small-molecule microarrays, primary screen, biochemical, small-molecule microarray, 635 nm fluorescence (AID 1104).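 Note: score merges 667 nm emission intensity with spot signal to noise over triplicate slides.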 The note with it: EGFR binding, higher = more signal.
The target in experiment [8] is Follistatin-related protein 3 (Homo sapiens) (UniProt O95633). Briefly: FSTL3 binders on small-molecule microarrays, primary screen, biochemical, small-molecule microarray, 635 nm fluorescence (AID 1105).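 Note: score merges emission near 667 nm and signal to noise per printed spot across three slides.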 Conditions: FSTL3 binding, higher = more signal.
The target in experiment [9] is Dickkopf-related protein 1 (Homo sapiens) (UniProt O94907). Briefly: DKK1 binders on small-molecule microarrays, primary screen, biochemical, small-molecule microarray, 635 nm fluorescence scan (AID 1106).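 Note: score merges emission near 667 nm with signal to noise over three replicate slides.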 Conditions: DKK1 binding, higher = more signal.
Experiment [10] deals with Inhibin beta A chain (activin A). Briefly: INHBA (activin A) binders on microarrays, primary screen, biochemical, small-molecule microarray, 635 nm fluorescence scan (AID 1107).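 Note: mouse activin A protein probed at 4.33 µg/mL on printed slides; score merges bound-protein fluorescence near 667 nm with spot signal-to-noise.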 Conditions: small-molecule microarray binding, higher = more signal.

Active and inactive are the calls of the source.

Chain of Epidermal growth factor receptor (Homo sapiens) (P00533 whole entry, looked up): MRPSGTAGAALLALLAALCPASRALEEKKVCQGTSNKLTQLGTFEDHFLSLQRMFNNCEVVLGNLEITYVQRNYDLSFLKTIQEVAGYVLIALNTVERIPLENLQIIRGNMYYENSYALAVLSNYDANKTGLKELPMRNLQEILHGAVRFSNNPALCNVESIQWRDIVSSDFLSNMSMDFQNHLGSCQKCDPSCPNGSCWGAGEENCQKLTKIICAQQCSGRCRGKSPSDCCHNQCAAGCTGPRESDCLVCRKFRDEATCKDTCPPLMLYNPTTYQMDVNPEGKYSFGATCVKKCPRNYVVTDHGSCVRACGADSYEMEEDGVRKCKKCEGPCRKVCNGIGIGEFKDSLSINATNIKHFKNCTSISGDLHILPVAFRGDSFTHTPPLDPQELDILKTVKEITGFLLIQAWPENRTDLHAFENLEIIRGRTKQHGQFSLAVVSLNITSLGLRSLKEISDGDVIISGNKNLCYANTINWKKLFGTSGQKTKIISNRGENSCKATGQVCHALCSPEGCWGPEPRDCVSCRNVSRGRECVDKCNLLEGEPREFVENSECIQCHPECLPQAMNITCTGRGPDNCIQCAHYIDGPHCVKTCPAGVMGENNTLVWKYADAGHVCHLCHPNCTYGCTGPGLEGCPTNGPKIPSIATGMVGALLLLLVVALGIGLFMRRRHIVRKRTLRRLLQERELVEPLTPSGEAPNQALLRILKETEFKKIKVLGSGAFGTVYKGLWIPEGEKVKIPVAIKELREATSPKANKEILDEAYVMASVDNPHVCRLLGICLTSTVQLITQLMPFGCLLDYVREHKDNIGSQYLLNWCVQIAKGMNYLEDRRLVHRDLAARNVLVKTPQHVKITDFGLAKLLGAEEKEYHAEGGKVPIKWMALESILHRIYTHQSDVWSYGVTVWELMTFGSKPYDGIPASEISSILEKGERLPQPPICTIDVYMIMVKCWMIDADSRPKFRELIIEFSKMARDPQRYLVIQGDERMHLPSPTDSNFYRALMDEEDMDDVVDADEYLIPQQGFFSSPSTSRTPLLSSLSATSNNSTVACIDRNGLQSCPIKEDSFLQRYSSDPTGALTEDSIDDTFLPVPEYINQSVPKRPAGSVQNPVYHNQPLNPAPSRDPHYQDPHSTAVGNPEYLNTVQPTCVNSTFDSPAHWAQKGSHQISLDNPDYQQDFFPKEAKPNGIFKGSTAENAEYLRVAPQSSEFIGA
Chain of Dickkopf-related protein 1 (Homo sapiens) (O94907 whole entry, looked up): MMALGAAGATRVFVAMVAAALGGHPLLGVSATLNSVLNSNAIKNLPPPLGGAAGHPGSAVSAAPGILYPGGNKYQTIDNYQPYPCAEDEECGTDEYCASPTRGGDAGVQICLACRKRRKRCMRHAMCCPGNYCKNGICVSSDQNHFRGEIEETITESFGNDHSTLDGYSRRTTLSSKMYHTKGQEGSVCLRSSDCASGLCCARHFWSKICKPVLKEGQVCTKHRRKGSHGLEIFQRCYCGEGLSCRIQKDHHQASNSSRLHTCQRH
Chain of Follistatin-related protein 3 (Homo sapiens) (O95633 whole entry, looked up): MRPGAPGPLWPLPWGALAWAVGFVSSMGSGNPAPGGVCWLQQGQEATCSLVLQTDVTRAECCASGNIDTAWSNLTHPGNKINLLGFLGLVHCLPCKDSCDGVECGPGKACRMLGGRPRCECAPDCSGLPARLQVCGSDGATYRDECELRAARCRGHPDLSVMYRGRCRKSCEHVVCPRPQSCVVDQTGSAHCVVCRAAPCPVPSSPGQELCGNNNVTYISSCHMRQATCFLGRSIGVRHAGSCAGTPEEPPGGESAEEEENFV
Chain of Fibroblast growth factor 10 (Homo sapiens) (O15520 whole entry, looked up): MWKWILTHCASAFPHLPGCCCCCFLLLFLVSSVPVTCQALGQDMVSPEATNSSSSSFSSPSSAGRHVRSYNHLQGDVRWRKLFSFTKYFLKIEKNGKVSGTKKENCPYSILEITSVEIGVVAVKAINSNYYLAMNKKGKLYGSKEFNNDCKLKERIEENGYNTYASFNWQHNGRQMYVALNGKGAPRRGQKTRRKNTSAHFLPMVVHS

Consider `O[C@@H](Cc1ccccc1)[C@@H](/C=C/C1CC1)N(CC#Cc1ccccc1)Cc1ccccc1Br`, for which the composite z-score is -0.0214 in experiment [1]; -0.107 in [2]; 1.38 in [3]; -1.36 in experiment [5]; -0.689 in experiment [6]; -1.29 in experiment [7]. Further, the composite z-score is -1.62 in experiment [8], -1.88 in experiment [9] and 0.171 in experiment [10]. The z-score in experiment [4] is -1.39 (inactive).

`CC1CC/C=C\[C@H]2OC34C=CCN(c5ccc(Cl)cc5)C(=O)[C@H]3N(C(C)CO)C(=O)[C@]4(C)C2C(=O)O1` (stereo not given in full): the composite z-score in [1] was 0.365; in experiment [2], -0.132; in [3], 0.158; in [5], -0.39; in [6] it was -0.793; in experiment [7], -0.955. For the same molecule, the composite z-score in experiment [8] was -1.43; in experiment [9] it was -0.945; in [10] it was 0.896. In experiment [4], the z-score is -0.718 (inactive).

In the case of `COC(=O)[C@@H]1N=C(c2ccc(OCCCO)cc2)O[C@@H]1c1ccccc1`, the composite z-score was 1.76 in [1]; 0.311 in [2]; 0.725 in experiment [3]; -1.4 in [5]; -1.33 in [6]; -0.665 in experiment [7]. The composite z-score is -1.22 in experiment [8], -1.71 in [9] and -0.0285 in experiment [10]. The z-score in experiment [4] is -2.07 (inactive).

As to `CC(C)(C)OC(=O)CC[C@@]1(C(=O)NCC(O)CO)N=C(c2ccc(OCCCO)cc2)O[C@@H]1c1ccccc1CN=[N+]=[N-]` (stereo not given in full), the composite z-score in experiment [1] was 0.552; in [2], 0.726; in experiment [3], 0.918; in experiment [5], 0.364; in experiment [6], 0.706; in experiment [7] it was -0.0699. Further, the composite z-score in experiment [8] was 0.335; in experiment [9], -0.39; in experiment [10] it was 0.349. The z-score in experiment [4] is -0.0605 (inactive).

`CCOC(=O)[C@@H]1CCCCN1C(=O)C(=O)OC`: the composite z-score in experiment [1] is 0.157; in experiment [2] it was -0.0335; in experiment [3], -0.402; in experiment [5] it was 0.549; in experiment [6], 0.547; in experiment [7] it was 0.243. The composite z-score in experiment [8] was 0.751; in [9], 0.333; in experiment [10] it was -0.206. In addition, the z-score in [4] was 1.11 (inactive).

Consider `C[C@@H]1NC(=O)[C@@H](Cc2ccccc2)NC(=O)[C@@]23C(=O)N[C@@H](Cc4ccccc4)C2[C@H](C)[C@@]2(C)O[C@H]2C3/C=C/C/C=C\CNC1=O` (stereo not given in full), for which the composite z-score is 1.02 in [1]; -0.259 in experiment [2]; -0.17 in [3]; -0.2 in experiment [5]; -0.769 in experiment [6]; -0.318 in experiment [7]. Also, the values for the composite z-score in [8], in [9] and in experiment [10] were 0.119, 0.0252 and 1.16, respectively. In addition, in [4], the z-score is 0.138 (inactive).

As for `CC[C@@H]1C=C(C(=O)O)[C@H](c2ccc(C#N)cc2)N1S(=O)(=O)c1ccc(C)cc1`, the composite z-score in [1] is 1.1; in experiment [2], 0.313; in [3], 0.863; in experiment [5], 0.396; in experiment [6], 0.39; in [7] it was -0.967. The composite z-score was -0.406 in experiment [8], -1.22 in experiment [9] and 0.264 in [10]. Besides, the z-score in [4] was 0.552 (inactive).

In the case of `CCCCNC(=O)c1ccc(C#CC(C)(C)C)c(OC(C)=O)c1`, the composite z-score in experiment [1] is 0.311; in [2], -0.369; in [3], -0.675; in experiment [5] it was 1.11; in experiment [6], 1.04; in [7] it was 0.841. Besides, the composite z-score in experiment [8] came to 1.44; in experiment [9], 0.689; in [10], 1.12. In addition, the z-score in experiment [4] was -1.11 (inactive).

In the case of `COc1cc2c(cc1O)C(C1CC1)N(Cc1cccc(OC(F)(F)F)c1)CC2` (stereo not given), the composite z-score is -0.102 in [1]; 0.149 in experiment [2]; 0.542 in experiment [3]; -0.293 in [5]; -0.567 in experiment [6]; -0.881 in experiment [7]. The composite z-score was -0.0671 in [8], -0.248 in [9] and 1.45 in experiment [10]. For the same molecule, in experiment [4], the z-score was 0.654 (inactive).

In the case of `CC(C)C(CO)N1C(=O)[C@@H]2C3C(=O)OCCC/C=C\[C@H]3OC23C=CCN(c2ccc4ccccc4c2)C(=O)[C@@H]13` (stereo not given in full), the composite z-score was 0.552 in experiment [1]; -0.167 in [2]; 0.375 in [3]; 0.0329 in experiment [5]; -1.01 in experiment [6]; -1.2 in experiment [7]. For the same molecule, the composite z-score in [8] is -0.602; in experiment [9], -0.4; in experiment [10], 0.791. In experiment [4], the z-score was -0.298 (inactive).

As for `COC(=O)[C@@]1(Cc2ccc(OC)cc2)[C@H]2c3cc(C(=O)N4CCCC4)n(CCc4c[nH]c5ccc(OC)cc45)c3C[C@H]2CN1C(=O)c1ccccc1`, the composite z-score was 0.789 in [1]; 1.5 in experiment [2]; 1.55 in experiment [3]; 0.591 in [5]; 1.14 in experiment [6]; -0.0086 in experiment [7]. For the same molecule, the composite z-score in experiment [8] is 1.19; in experiment [9], -0.299; in [10] it was 0.877. The z-score in experiment [4] is -1.21 (inactive).

With `COc1ccc([C@H]2OC[C@@H]3C[C@H](Cc4ccccc4)C(=O)N32)cc1`, the composite z-score in experiment [1] was -0.33; in experiment [2] it was -0.157; in experiment [3] it was -0.598; in [5], 0.439; in experiment [6], -0.0107; in experiment [7] it was 0.212. Moreover, the composite z-score in experiment [8] was 0.401; in experiment [9] it was 0.313; in experiment [10], 0.0048. Further, in [4], the z-score was -0.524 (inactive).

Take `CCCC=C(CCC)[C@@H](NP(=O)(c1ccccc1)c1ccccc1)c1ccc(-c2ccccc2)cc1`: the composite z-score worked out at 0.517 in experiment [1]; 0.719 in experiment [2]; 0.581 in experiment [3]; 1.11 in experiment [5]; 1.27 in experiment [6]; 0.183 in experiment [7]. Moreover, the composite z-score in experiment [8] is 1.18; in experiment [9], -0.0014; in [10] it was 0.479. In experiment [4], the z-score is -2.98 (inactive).

As to `N[C@@H](Cc1ccccc1)C(=O)NCc1cn(Cc2ccccc2)nn1`, the composite z-score was -0.522 in [1]; 0.0195 in [2]; -0.283 in experiment [3]; 0.735 in experiment [5]; 0.179 in experiment [6]; 0.113 in experiment [7]. The composite z-score in [8] was found to be 0.594; in experiment [9], 0.545; in experiment [10] it was 0.85. Also, the z-score in experiment [4] is 0.0702 (inactive).

With `CCCN1C(=O)[C@]2(Cc3ccccc31)N=C(c1ccc(OCCCO)cc1)O[C@@H]2c1ccccc1`, the composite z-score was 1.07 in experiment [1]; 0.0194 in experiment [2]; 0.865 in experiment [3]; 0.592 in experiment [5]; 1.26 in [6]; -0.489 in experiment [7]. Besides, the figures for the composite z-score in experiment [8], in experiment [9] and in [10] were 0.515, -0.303 and 0.72, respectively. Further, the z-score in experiment [4] is -0.898 (inactive).

As for `CC(C)N1C(=O)c2ccccc2[C@@H](C(=O)NCCN2CCOCC2)[C@@H]1c1ccc(CO)cc1`, the composite z-score in experiment [1] was -0.256; in experiment [2] it was -0.005; in experiment [3], 0.917; in [5], -2.1; in experiment [6], -1.05; in experiment [7], -1.85. The composite z-score was -1.01 in experiment [8], -1.19 in experiment [9] and -0.0564 in experiment [10]. Besides, the z-score in experiment [4] was -0.141 (inactive).

Regarding `COCC(=C=CC[C@H](O)c1ccccc1OCCO)C[C@H](O)c1ccccn1`, the composite z-score in [1] was 0.34; in experiment [2] it was -0.201; in [3], -0.0336; in experiment [5], 0.207; in experiment [6] it was -0.115; in experiment [7] it was -0.299. In addition, the composite z-score is -0.114 in experiment [8], -0.0344 in experiment [9] and 0.41 in [10]. Also, in experiment [4], the z-score was 0.0209 (inactive).
